From PubChem BioAssay (Tox21)
“And” between values parts separate entries of the source, which are not always exact repeats. Equal entries are not always repeated. Records with an inconclusive call do not appear. A structure can be active in one record and inactive in another. The source made the active and inactive calls. Calls come from the whole dose curve; as a rule, active = well fitted curve in the direction sought with a large enough effect in the repeat runs; inconclusive = weak or mixed curves; inactive = no such curve, though single readings can be large; an effect the other way counts as inactive or inconclusive.

Columns and labels:
[1] = Human pregnane X receptor (PXR) small molecule agonists, qHTS cell viability counter screen (AID 1346977); note: nearly all actives have a fitted effect of over 50% in size; note: potency is the fitted concentration of half-maximal effect
Outline: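 In each well, the PXR reporter HepG2 line was checked for viability: CellTiter-Fluor reagent added 23hr post-dosing, fluorescence read after 1hr incubation at 37C.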

[2] = Caspase-3/7 induction in HepG2 cells by small molecules, qHTS assay (AID 1346978); note: nearly all actives have a fitted effect of over 15% in size; note: potency is the fitted concentration of half-maximal effect
Outline: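 Wild-type HepG2 cells, 2,000/well, settled 5 hr at 37 C and 5% CO2, then compound-treated for 17 hr; caspase-3/7 activity read by luminescent Caspase-Glo 3/7 after 30 min at room temperature.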

[3] = Caspase-3/7 induction in CHO-K1 cells by small molecules, qHTS cell viability counter screen (AID 1346979); note: nearly all actives have a fitted effect of over 35% in size; note: potency is the fitted concentration of half-maximal effect
Outline: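 Following a 5hr settling period, CHO-K1 cells at 1,500 per well received DMSO-dissolved compounds. Cell viability was quantified 16hr later by CellTiter-Fluor fluorescence, measured after 1hr with reagent at 37C.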

[4] = Caspase-3/7 induction in CHO-K1 cells by small molecules, qHTS assay (AID 1346980); note: nearly all actives have a fitted effect of over 15% in size
Outline: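 Wild-type CHO-K1 cells exposed to compounds for 17hr at 37 C, 5% CO2. Caspase-3/7 activity then measured by Caspase-Glo 3/7 luminescence after 30min at room temperature.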

[5] = Caspase-3/7 induction in HepG2 cells by small molecules, qHTS cell viability counter screen (AID 1346981); note: nearly all actives have a fitted effect of over 30% in size; note: potency is the fitted concentration of half-maximal effect
Outline: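 In this quantitative HTS counter screen, compounds delivered in DMSO were left on unmodified HepG2 cells for 16 hr at 37 C. Viability was then determined fluorometrically with CellTiter-Fluor, in parallel with caspase-3/7 induction in the same wells.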

[6] = biological target: Nuclear receptor subfamily 1 group I member 2 (Homo sapiens) (UniProt O75469); assay: Human pregnane X receptor (PXR) small molecule agonists, qHTS assay (AID 1346982); note: nearly all actives have a fitted effect of over 35% in size; note: potency is the fitted concentration of half-maximal effect
Chain of Nuclear receptor subfamily 1 group I member 2 (Homo sapiens) (O75469 whole entry, looked up): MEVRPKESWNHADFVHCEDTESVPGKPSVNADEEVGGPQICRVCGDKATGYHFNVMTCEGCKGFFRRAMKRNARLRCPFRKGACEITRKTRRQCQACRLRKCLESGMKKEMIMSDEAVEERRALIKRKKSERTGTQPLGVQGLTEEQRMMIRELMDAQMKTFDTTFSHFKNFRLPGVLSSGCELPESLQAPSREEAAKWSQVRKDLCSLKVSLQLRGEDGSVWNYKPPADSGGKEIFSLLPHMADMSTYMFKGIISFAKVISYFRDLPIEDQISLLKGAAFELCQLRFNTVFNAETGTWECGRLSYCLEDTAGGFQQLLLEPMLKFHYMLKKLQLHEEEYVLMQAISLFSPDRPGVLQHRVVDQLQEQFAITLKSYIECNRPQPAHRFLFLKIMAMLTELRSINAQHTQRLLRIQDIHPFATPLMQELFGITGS
Outline: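 Reporter HepG2 cells expressing PXR-Luc are cultured in charcoal-stripped FBS (5%), treated with compounds for 24 hr at 37 C, and assayed by ONE-Glo luminescence after 30 min at room temperature.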

[7] = biological target: Cytochrome P450 2C19 (Homo sapiens) (UniProt P33261); assay: Cytochrome P450 Family 2 Subfamily C Member 19 (CYP2C19) small molecule antagonists: luciferase reporter qHTS assay (AID 1671197); note: nearly all actives have a fitted effect of over 65% in size; note: potency is the fitted concentration of half-maximal effect
Chain of Cytochrome P450 2C19 (Homo sapiens) (P33261 whole entry, looked up): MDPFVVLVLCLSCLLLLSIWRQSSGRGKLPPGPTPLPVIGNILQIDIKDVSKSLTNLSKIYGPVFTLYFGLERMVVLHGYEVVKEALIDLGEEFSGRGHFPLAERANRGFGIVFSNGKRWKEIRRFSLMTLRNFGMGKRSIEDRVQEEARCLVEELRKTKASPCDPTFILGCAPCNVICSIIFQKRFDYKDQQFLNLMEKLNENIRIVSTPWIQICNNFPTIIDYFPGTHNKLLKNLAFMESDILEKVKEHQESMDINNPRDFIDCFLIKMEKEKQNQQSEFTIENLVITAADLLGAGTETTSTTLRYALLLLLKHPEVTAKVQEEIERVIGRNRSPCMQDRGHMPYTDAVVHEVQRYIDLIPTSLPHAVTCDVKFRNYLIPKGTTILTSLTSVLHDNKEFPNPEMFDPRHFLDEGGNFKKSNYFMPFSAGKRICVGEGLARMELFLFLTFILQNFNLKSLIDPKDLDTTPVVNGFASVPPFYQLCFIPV
Outline: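 Light output is proportional to CYP2C19 activity: proluciferin substrate is converted to luciferin, then detected by a luciferin detection reagent that also stops the 1 h, 37C NADPH-driven reaction. Ketoconazole serves as positive control.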

[8] = biological target: Cytochrome P450 2C9 (Homo sapiens) (UniProt P11712); assay: Cytochrome P450 Family 2 Subfamily C Member 9 (CYP2C9) small molecule antagonists: luciferase reporter qHTS assay (AID 1671198); note: nearly all actives have a fitted effect of over 50% in size; note: potency is the fitted concentration of half-maximal effect
Chain of Cytochrome P450 2C9 (Homo sapiens) (P11712 whole entry, looked up): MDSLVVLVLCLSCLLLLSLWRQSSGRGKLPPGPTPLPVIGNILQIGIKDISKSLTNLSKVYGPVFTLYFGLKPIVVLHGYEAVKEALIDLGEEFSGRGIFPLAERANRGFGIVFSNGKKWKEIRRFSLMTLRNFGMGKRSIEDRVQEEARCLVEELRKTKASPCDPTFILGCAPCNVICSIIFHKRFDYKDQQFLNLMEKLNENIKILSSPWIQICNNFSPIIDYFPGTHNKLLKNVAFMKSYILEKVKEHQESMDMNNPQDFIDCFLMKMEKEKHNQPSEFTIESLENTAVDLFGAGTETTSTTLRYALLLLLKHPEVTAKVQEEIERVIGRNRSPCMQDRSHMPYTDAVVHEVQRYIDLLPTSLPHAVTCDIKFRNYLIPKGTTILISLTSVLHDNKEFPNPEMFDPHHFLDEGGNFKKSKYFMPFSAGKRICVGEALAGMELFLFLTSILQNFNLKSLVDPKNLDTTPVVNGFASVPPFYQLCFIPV
Outline: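 P450-Glo proluciferin substrate with CYP2C9 enzyme; 10 min RT preincubation, then NADPH regeneration 1 h at 37C; luciferin detection reagent 20 min RT, luminescence in relative luminescence units.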

[9] = biological target: Voltage-gated inwardly rectifying potassium channel KCNH2 (Homo sapiens) (UniProt Q12809); assay: Human Ether-a-go-go-Related Gene (hERG) channel small molecule antagonists: fluorescence cell-based qHTS assay (AID 1671200); note: nearly all actives have a fitted effect of over 50% in size; note: potency is the fitted concentration of half-maximal effect
Chain of Voltage-gated inwardly rectifying potassium channel KCNH2 (Homo sapiens) (Q12809 whole entry, looked up): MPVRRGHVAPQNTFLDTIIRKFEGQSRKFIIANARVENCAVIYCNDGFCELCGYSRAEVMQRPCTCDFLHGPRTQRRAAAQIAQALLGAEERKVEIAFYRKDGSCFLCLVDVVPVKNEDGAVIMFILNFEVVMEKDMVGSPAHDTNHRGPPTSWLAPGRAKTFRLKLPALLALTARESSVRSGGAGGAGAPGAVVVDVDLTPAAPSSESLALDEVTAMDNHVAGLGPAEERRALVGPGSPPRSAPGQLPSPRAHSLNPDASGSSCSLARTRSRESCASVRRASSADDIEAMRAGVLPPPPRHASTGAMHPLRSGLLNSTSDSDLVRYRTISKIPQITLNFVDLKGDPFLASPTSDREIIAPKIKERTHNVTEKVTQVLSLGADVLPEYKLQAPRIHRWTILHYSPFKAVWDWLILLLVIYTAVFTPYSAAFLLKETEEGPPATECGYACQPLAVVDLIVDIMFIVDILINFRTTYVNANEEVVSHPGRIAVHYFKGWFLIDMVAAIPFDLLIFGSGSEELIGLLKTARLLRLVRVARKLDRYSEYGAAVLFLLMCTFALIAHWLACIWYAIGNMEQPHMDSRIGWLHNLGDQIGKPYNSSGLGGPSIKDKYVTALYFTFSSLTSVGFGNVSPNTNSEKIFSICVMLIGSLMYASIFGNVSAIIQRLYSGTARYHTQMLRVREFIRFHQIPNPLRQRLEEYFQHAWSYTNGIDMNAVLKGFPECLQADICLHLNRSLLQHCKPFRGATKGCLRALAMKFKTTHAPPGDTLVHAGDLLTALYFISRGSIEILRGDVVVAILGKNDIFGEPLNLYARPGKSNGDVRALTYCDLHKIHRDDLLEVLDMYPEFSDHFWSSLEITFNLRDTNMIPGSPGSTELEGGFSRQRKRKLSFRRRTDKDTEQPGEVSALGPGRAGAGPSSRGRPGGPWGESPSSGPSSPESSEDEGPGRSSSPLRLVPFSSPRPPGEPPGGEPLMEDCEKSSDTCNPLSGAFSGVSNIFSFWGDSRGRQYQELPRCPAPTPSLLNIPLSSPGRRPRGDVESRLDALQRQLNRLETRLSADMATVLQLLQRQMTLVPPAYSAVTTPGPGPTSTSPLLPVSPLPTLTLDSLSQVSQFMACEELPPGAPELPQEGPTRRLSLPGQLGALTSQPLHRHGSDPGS
Outline: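 In this thallium-flux screen, overnight-cultured U2OS cells bearing the channel are dye-loaded in darkness for an hour, rested 10 min at room temperature, and then monitored kinetically at 480/540 nm for two minutes post-stimulus.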

[10] = biological target: Cytochrome P450 3A4 (Homo sapiens) (UniProt P08684); assay: Cytochrome P450 Family 3 Subfamily A Member 4 (CYP3A4) small molecule antagonists: luciferase reporter qHTS assay (AID 1671201); note: nearly all actives have a fitted effect of over 50% in size; note: potency is the fitted concentration of half-maximal effect
Chain of Cytochrome P450 3A4 (Homo sapiens) (P08684 whole entry, looked up): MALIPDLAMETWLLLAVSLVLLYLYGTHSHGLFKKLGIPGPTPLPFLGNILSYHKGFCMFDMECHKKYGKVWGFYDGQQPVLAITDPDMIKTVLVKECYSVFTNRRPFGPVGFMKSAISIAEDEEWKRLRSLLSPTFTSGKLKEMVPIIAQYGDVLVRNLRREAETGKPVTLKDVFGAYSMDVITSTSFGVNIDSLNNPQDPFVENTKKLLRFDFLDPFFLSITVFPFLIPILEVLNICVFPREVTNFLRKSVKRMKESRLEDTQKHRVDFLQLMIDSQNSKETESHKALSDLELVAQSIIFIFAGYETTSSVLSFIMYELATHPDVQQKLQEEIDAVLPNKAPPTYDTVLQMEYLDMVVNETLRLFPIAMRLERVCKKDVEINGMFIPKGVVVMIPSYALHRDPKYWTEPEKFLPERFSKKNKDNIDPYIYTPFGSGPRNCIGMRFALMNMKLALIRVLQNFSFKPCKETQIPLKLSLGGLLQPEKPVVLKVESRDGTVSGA
Outline: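 CYP3A4 activity was followed with a P450-Glo proluciferin substrate. Test compounds in DMSO were preincubated 10 min; NADPH regeneration then ran 1 h, and light output was read 20 min after detection reagent.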

[11] = biological target: Cytochrome P450 1A2 (Homo sapiens) (UniProt P05177); assay: Cytochrome P450 Family 1 Subfamily A Member 2 (CYP1A2) small molecule antagonists: luciferase reporter qHTS assay (AID 1671199); note: nearly all actives have a fitted effect of over 50% in size; note: potency is the fitted concentration of half-maximal effect
Chain of Cytochrome P450 1A2 (Homo sapiens) (P05177 whole entry, looked up): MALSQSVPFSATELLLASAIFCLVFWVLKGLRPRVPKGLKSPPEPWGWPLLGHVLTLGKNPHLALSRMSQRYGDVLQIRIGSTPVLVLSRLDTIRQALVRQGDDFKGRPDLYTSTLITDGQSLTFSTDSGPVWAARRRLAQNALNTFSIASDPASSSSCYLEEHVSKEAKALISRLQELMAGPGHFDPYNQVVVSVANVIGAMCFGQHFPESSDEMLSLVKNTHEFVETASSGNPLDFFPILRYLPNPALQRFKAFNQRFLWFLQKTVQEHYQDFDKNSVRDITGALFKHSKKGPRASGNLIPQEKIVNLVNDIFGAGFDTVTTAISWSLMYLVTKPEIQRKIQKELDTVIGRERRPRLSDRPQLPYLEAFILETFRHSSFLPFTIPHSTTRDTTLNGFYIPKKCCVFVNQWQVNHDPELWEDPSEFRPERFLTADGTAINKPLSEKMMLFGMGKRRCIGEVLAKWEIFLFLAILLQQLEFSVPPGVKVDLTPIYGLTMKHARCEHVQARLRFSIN
Outline: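 Steps: enzyme-substrate mix dispensed; test compounds and furafylline control pinned in; 10 min room temperature; NADPH regeneration solution added, 1 h; reaction stopped with luciferin detection reagent; luminescence read after 20 min.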

[12] = biological target: Cytochrome P450 2D6 (Homo sapiens) (UniProt P10635); assay: Cytochrome P450 Family 2 Subfamily D Member 6 (CYP2D6) small molecule antagonists: luciferase reporter qHTS assay (AID 1671196); note: nearly all actives have a fitted effect of over 50% in size; note: potency is the fitted concentration of half-maximal effect
Chain of Cytochrome P450 2D6 (Homo sapiens) (P10635 whole entry, looked up): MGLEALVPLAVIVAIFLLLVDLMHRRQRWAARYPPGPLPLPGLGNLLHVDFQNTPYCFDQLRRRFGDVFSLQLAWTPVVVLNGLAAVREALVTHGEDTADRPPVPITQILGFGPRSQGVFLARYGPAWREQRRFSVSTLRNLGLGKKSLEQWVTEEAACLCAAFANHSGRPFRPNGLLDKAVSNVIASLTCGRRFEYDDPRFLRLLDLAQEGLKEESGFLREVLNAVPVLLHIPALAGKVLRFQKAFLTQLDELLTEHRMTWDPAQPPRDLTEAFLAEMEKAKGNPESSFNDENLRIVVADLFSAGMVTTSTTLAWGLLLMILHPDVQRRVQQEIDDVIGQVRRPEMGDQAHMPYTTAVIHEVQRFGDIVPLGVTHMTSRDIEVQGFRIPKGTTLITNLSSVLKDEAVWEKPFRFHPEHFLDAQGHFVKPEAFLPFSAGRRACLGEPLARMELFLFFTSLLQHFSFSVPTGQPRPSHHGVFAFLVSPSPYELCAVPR
Outline: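 Test chemicals meet CYP2D6 plus proluciferin substrate (10 min, RT); NADPH regenerating solution then drives turnover for 1 h. Detection reagent halts the reaction; luminescence measured after 20 min.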

[13] = biological target: Nuclear receptor subfamily 1 group I member 2 (Rattus norvegicus) (UniProt Q9R1A7); assay: Rat pregnane X receptor (rPXR) activation by small molecules, qHTS assay (AID 1346983); details: rPXR luciferase reporter cells, One-Glo luminescence, 24 h; stronger effect = higher value; note: nearly all actives have a fitted effect of over 20% in size
Chain of Nuclear receptor subfamily 1 group I member 2 (Rattus norvegicus) (Q9R1A7 whole entry, looked up): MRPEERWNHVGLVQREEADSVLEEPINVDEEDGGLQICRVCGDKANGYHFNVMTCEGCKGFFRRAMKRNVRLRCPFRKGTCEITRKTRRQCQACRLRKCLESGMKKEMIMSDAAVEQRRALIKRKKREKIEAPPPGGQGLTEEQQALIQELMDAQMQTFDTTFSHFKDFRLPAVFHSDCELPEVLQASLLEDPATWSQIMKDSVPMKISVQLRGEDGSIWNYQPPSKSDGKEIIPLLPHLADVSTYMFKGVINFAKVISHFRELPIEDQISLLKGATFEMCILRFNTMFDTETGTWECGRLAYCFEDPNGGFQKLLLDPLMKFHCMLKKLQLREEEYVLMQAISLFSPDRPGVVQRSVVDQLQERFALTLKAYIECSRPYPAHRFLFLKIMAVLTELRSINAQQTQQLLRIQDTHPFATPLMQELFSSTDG
Outline: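 Cell-based rPXR activation assay: rPXR cells, 2,000 per well, rested 5hr at 37 C, then exposed to compounds in DMSO for 24 hr at 37 C. Luciferase activity read by One-Glo luminescence after 30 min at room temperature.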
% is set by controls: 0 for no effect and ±100 for the full control effect.

CCc1cccc(O)c1
active: Potency [7] 40.8 µM
inactive: Potency [1] | Potency [2] | Potency [3] | Potency [4] | Potency [5] | Potency [6] | Potency [8] | Potency [9] | Potency [10]

CC(=O)OCCC(C)C
active: Potency [7] 79.7 µM
inactive: Potency [1] | Potency [2] | Potency [3] | Potency [4] | Potency [5] | Potency [6] | Potency [8] | Potency [11] | Potency [9] | Potency [10]

CC(=O)OC/C=C(\C)CCC=C(C)C
inactive and 39.9 µM (active): Potency [7] | Potency [8]
inactive: Potency [1] | Potency [2] | Potency [4] | Potency [5] | Potency [6] | Potency [12] | Potency [11] | Potency [9]
inactive and 31.7 µM (active): Potency [10]

Cc1ccc(C(C)C)cc1
inactive: Potency [1] | Potency [2] | Potency [4] | Potency [5] | Potency [6] | Potency [7] | Potency [8] | Potency [11] | Potency [9] | Potency [10]

CCN(CC)CCNC(=O)c1ccc(N)cc1
inactive: Potency [1] | Potency [2] | Potency [4] | Potency [5] | Potency [9]

Cc1cc(CC(=O)O)n(C)c1C(=O)c1ccc(Cl)cc1
inactive: Potency [1] | Potency [2] | Potency [4] | Potency [5] | max activation [13] -4.94% and -11.5% | Potency [12] | Potency [8] | Potency [11] | Potency [9] | Potency [10]

CCCCCCCCO
inactive: Potency [1] | Potency [2] | Potency [4] | Potency [5] | Potency [6] | Potency [7] | Potency [8] | Potency [9] | Potency [10]
active: Potency [11] 37.1 µM

CC/C(C)=N/O
inactive: Potency [1] | Potency [2] | Potency [4] | Potency [5] | Potency [6] | Potency [7] | Potency [8] | Potency [11] | Potency [9] | Potency [10]

CC(C)=CCC/C(C)=C/C=O
inactive and 35.6 µM (active): Potency [10]
inactive: Potency [1] | Potency [2] | Potency [4] | Potency [5] | Potency [6] | Potency [7] | Potency [11] | Potency [9]
inactive and 79.6 µM (active): Potency [8]

O=C(c1ccccc1)c1ccc(O)c(O)c1O
inactive: Potency [2] | Potency [4] | Potency [9] | Potency [10]
active: Potency [3] 69.1 µM and 61.1 µM | Potency [5] 61.6 µM | Potency [6] 54.9 µM | Potency [12] 63.8 µM | Potency [7] 80.4 µM and 63.3 µM | Potency [8] 40.3 µM and 63.3 µM

CC(=O)C(C)C
inactive: Potency [1] | Potency [2] | Potency [4] | Potency [5] | Potency [6] | Potency [12] | Potency [7] | Potency [8] | Potency [11] | Potency [9] | Potency [10]

CC(C)c1ccc(C(C)C)cc1
inactive: Potency [1] | Potency [2] | Potency [4] | Potency [5] | Potency [6] | Potency [12] | Potency [7] | Potency [8] | Potency [9] | Potency [10]

O=C(NCC1CCCCN1)c1cc(OCC(F)(F)F)ccc1OCC(F)(F)F (configuration not stated)
inactive: Potency [2] | Potency [4] | Potency [5] | Potency [7] | Potency [8] | Potency [11]
active: Potency [1] 60 µM | Potency [9] 15.2 µM and 9.52 µM

C=C(CC(=O)O)C(=O)O
inactive: Potency [2] | Potency [3] | Potency [4] | Potency [5] | Potency [9]

Cc1cc(C)c(O)c(C)c1
30.6 µM (active) and inactive: Potency [6]
active: Potency [7] 71 µM | Potency [8] 35.6 µM and 79.6 µM | Potency [11] 35.6 µM and 28.3 µM
inactive: Potency [1] | Potency [2] | Potency [4] | Potency [5] | Potency [12] | Potency [9] | Potency [10]

O=C1C(N(CO)C(=O)NCO)N(CO)C(=O)N1CO (configuration not stated)
inactive: Potency [1] | Potency [2] | Potency [4] | Potency [5] | Potency [6] | Potency [12] | Potency [7] | Potency [8] | Potency [11] | Potency [9] | Potency [10]

Cc1cc(C)cc(O)c1
6.31 µM (active) and inactive: Potency [1]
active: Potency [7] 40 µM and 73.1 µM | Potency [11] 35.7 µM and 41.1 µM
inactive: Potency [4] | Potency [6] | Potency [8] | Potency [9] | Potency [10]
12.2 µM (active) and inactive: Potency [2]

CC(C=O)Cc1ccc(C(C)(C)C)cc1 (configuration not stated)
inactive: Potency [1] | Potency [2] | Potency [4] | Potency [5] | Potency [6] | Potency [7] | Potency [11] | Potency [9] | Potency [10]
active: Potency [8] 56.4 µM

NC(=O)NC(N)=O
inactive: Potency [1] | Potency [2] | Potency [4] | Potency [5] | Potency [6] | Potency [7] | Potency [8] | Potency [11] | Potency [9] | Potency [10]
